{
  "source": "the supplement of paper PMC8728848",
  "assay_in_all_cases": "glycan array binding signal (z-score within array); higher = stronger binding",
  "conditions_in_all_cases": "glycan notation: IUPAC condensed, linker removed",
  "key": {"[1]": {"target": "Glc(a1-6)Glc(a1-6)Glc(a1-6)Glc(a1-6)Glc", "method_in_brief": "(§1)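 The Consortium for Functional Glycomics database supplied 3228 glycan arrays, of which those lacking an available protein sequence were dropped. The binding signal, a within-array Z-score, was averaged across arrays of the same protein sequence and across linkers. Negative scores can be read as non-binding.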"}, "[2]": {"target": "Glc(a1-6)Glc(a1-6)Glc(a1-6)Glc(a1-6)Glc(a1-6)Glc(a1-6)Glc", "method_in_brief": "as §1"}, "[3]": {"target": "Glc(a1-6)Glc(a1-6)Glc(a1-6)Glc(a1-6)Glc(a1-6)Glc(a1-6)Glc(a1-6)Glc(a1-6)Glc(a1-6)Glc(a1-6)Glc(a1-6)Glc(a1-6)Glc", "method_in_brief": "as §1"}, "[4]": {"target": "Glc(b1-3)Glc(b1-3)Glc(b1-3)Glc(b1-3)Glc", "method_in_brief": "as §1"}, "[5]": {"target": "Glc(b1-3)Glc(b1-3)Glc(b1-3)Glc(b1-3)Glc(b1-3)Glc(b1-3)Glc", "method_in_brief": "as §1"}, "Glc(b1-4)Glc": {"target": "Glc(b1-4)Glc", "method_in_brief": "as §1"}, "[6]": {"target": "Glc(b1-6)Glc(b1-6)Glc(b1-6)Glc(b1-6)Glc(b1-6)Glc(b1-6)Glc(b1-6)Glc(b1-6)Glc(b1-6)Glc(b1-6)Glc(b1-6)Glc", "method_in_brief": "as §1"}, "GlcA(b1-3)Gal": {"target": "GlcA(b1-3)Gal", "method_in_brief": "as §1"}, "[7]": {"target": "GlcA(b1-3)Gal(b1-4)GlcNAc(b1-3)Gal(b1-4)Glc", "method_in_brief": "as §1"}, "[8]": {"target": "GlcA(b1-3)GlcNAc(b1-4)GlcA(b1-3)GlcNAc", "method_in_brief": "as §1"}, "[9]": {"target": "GlcA3S(b1-3)Gal(b1-4)GlcNAc(b1-3)Gal(b1-4)Glc", "method_in_brief": "as §1"}, "[10]": {"target": "GlcNAc(a1-4)Gal(b1-3)[Fuc(a1-2)]Gal", "method_in_brief": "as §1"}, "[11]": {"target": "GlcNAc(a1-4)Gal(b1-4)GlcNAc", "method_in_brief": "as §1"}, "[12]": {"target": "GlcNAc(a1-4)Gal(b1-4)GlcNAc(b1-3)Gal(b1-4)[Fuc(a1-3)]GlcNAc(b1-3)Gal(b1-4)[Fuc(a1-3)]GlcNAc", "method_in_brief": "as §1"}, "GlcNAc(b1-3)Gal(b1-4)Glc": {"target": "GlcNAc(b1-3)Gal(b1-4)Glc", "method_in_brief": "as §1"}, "[13]": {"target": "GlcNAc(b1-3)Gal(b1-4)GlcNAc(b1-2)Man(a1-3)[GlcNAc(b1-3)Gal(b1-4)GlcNAc(b1-2)Man(a1-6)]Man(b1-4)GlcNAc(b1-4)[Fuc(a1-6)]GlcNAc", "method_in_brief": "as §1"}, "[14]": {"target": "GlcNAc(b1-3)Gal(b1-4)GlcNAc(b1-3)Gal(b1-4)GlcNAc(b1-3)Gal(b1-4)GlcNAc(b1-3)Gal(b1-4)GlcNAc(b1-2)Man(a1-3)[GlcNAc(b1-3)Gal(b1-4)GlcNAc(b1-3)Gal(b1-4)GlcNAc(b1-3)Gal(b1-4)GlcNAc(b1-3)Gal(b1-4)GlcNAc(b1-2)Man(a1-6)]Man(b1-4)GlcNAc(b1-4)[Fuc(a1-6)]GlcNAc", "method_in_brief": "as §1"}, "Kdn(a2-6)Gal": {"target": "Kdn(a2-6)Gal", "method_in_brief": "as §1"}, "Man(a1-2)Man": {"target": "Man(a1-2)Man", "method_in_brief": "as §1"}, "[15]": {"target": "Man(a1-2)Man(a1-6)[Man(a1-3)]Man(a1-6)[Man(a1-2)Man(a1-2)Man(a1-3)]Man", "method_in_brief": "as §1"}, "[16]": {"target": "Man(a1-3)[Man(a1-6)]Man(a1-6)[Man(a1-3)]Man(b1-4)GlcNAc(b1-4)GlcNAc", "method_in_brief": "as §1"}, "[17]": {"target": "Neu5Ac(a2-3)Gal(b1-3)GlcNAc(b1-4)Gal(b1-4)Glc", "method_in_brief": "as §1"}, "[18]": {"target": "Neu5Ac(a2-3)Gal(b1-3)GlcNAc6S", "method_in_brief": "as §1"}, "[19]": {"target": "Neu5Ac(a2-3)Gal(b1-4)[Fuc(a1-3)]GlcNAc(b1-3)GalNAc", "method_in_brief": "as §1"}, "[20]": {"target": "Neu5Ac(a2-3)Gal(b1-4)[Fuc(a1-3)]GlcNAc(b1-4)GalNAc(b1-3)Gal(b1-4)Glc", "method_in_brief": "as §1"}, "[21]": {"target": "Neu5Ac(a2-3)Gal(b1-4)[Fuc2Me(a1-3)]GlcNAc(b1-3)Gal", "method_in_brief": "as §1"}, "[22]": {"target": "Neu5Ac(a2-3)Gal6S(b1-4)[Fuc(a1-3)]GlcNAc", "method_in_brief": "as §1"}, "[23]": {"target": "Neu5Ac(a2-6)Gal(b1-3)GlcNAc(b1-3)[Fuc(a1-3)[Gal(b1-4)]GlcNAc(b1-6)]Gal(b1-4)Glc", "method_in_brief": "as §1"}, "[24]": {"target": "Neu5Ac(a2-6)Gal(b1-4)GlcNAc(b1-2)Man(a1-3)[Neu5Ac(a2-3)Gal(b1-4)GlcNAc(b1-2)Man(a1-6)]Man(b1-4)GlcNAc(b1-4)GlcNAc", "method_in_brief": "as §1"}, "[25]": {"target": "Neu5Ac(a2-6)Gal(b1-4)GlcNAc(b1-3)Gal(b1-4)GlcNAc(b1-3)GalNAc", "method_in_brief": "as §1"}, "[26]": {"target": "Neu5Ac(a2-6)Gal(b1-4)GlcNAc(b1-3)Gal(b1-4)[Fuc(a1-3)]GlcNAc(b1-3)Gal(b1-4)[Fuc(a1-3)]GlcNAc", "method_in_brief": "as §1"}, "[27]": {"target": "Neu5Ac(a2-8)Neu5Ac(a2-3)[Gal(b1-3)GalNAc(b1-4)]Gal(b1-4)Glc", "method_in_brief": "as §1"}, "[28]": {"target": "Neu5Ac(a2-8)Neu5Ac(a2-8)Neu5Ac(a2-3)[Gal(b1-3)GalNAc(b1-4)]Gal(b1-4)Glc", "method_in_brief": "as §1"}, "[29]": {"target": "Neu5Ac(b2-6)Gal(b1-4)GlcNAc", "method_in_brief": "as §1"}, "Neu5Ac(b2-6)GalNAc": {"target": "Neu5Ac(b2-6)GalNAc", "method_in_brief": "as §1"}, "[30]": {"target": "Neu5Ac9Ac(a2-3)Gal(b1-3)GlcNAc", "method_in_brief": "as §1"}, "[31]": {"target": "Neu5Gc(a2-8)Neu5Ac(a2-3)Gal(b1-4)GlcNAc", "method_in_brief": "as §1"}, "[32]": {"target": "Xyl(b1-2)[Man(a1-3)][Man(a1-6)]Man(b1-4)GlcNAc(b1-4)[Fuc(a1-3)]GlcNAc", "method_in_brief": "as §1"}},
  "note": "This is one part of a sample in which the strongest signals are shown more often than they occur.",
  "data": [
    {"binder": "CLEC5A (Homo sapiens), Q9NY25 (protein) MNWHMIISGLIVVVLKVVGMTLFLLYFPQIFNKSNDGFTTTRSYGTVSQIFGSSSPSPNGFITTRSYGTVCPKDWEFYQARCFFLSTSESSWNESRDFCKGKGSTLAIVNTPEKLKFLQDITDAEKYFIGLIYHREEKRWRWINNSVFNGNVTNQNQNFNCATIGLTKTFDAASCDISYRRICEKNAK", "values": [
      {"measurement": "glycan array binding signal (z-score)", "setting": "[1]", "value": -0.32},
      {"measurement": "glycan array binding signal (z-score)", "setting": "[2]", "value": 1.51},
      {"measurement": "glycan array binding signal (z-score)", "setting": "[3]", "value": 2.19},
      {"measurement": "glycan array binding signal (z-score)", "setting": "[4]", "value": 6.52},
      {"measurement": "glycan array binding signal (z-score)", "setting": "[5]", "value": 1.8},
      {"measurement": "glycan array binding signal (z-score)", "setting": "Glc(b1-4)Glc", "value": -0.371},
      {"measurement": "glycan array binding signal (z-score)", "setting": "[6]", "value": 1.8},
      {"measurement": "glycan array binding signal (z-score)", "setting": "GlcA(b1-3)Gal", "value": -0.34},
      {"measurement": "glycan array binding signal (z-score)", "setting": "[7]", "value": -0.32},
      {"measurement": "glycan array binding signal (z-score)", "setting": "[8]", "value": -0.32},
      {"measurement": "glycan array binding signal (z-score)", "setting": "[9]", "value": -0.074},
      {"measurement": "glycan array binding signal (z-score)", "setting": "[10]", "value": -0.32},
      {"measurement": "glycan array binding signal (z-score)", "setting": "[11]", "value": -0.125},
      {"measurement": "glycan array binding signal (z-score)", "setting": "[12]", "value": 1.74},
      {"measurement": "glycan array binding signal (z-score)", "setting": "GlcNAc(b1-3)Gal(b1-4)Glc", "value": 6.6},
      {"measurement": "glycan array binding signal (z-score)", "setting": "[13]", "value": -0.014},
      {"measurement": "glycan array binding signal (z-score)", "setting": "[14]", "value": 1.7},
      {"measurement": "glycan array binding signal (z-score)", "setting": "Kdn(a2-6)Gal", "value": -0.32},
      {"measurement": "glycan array binding signal (z-score)", "setting": "Man(a1-2)Man", "value": 1.03},
      {"measurement": "glycan array binding signal (z-score)", "setting": "[15]", "value": -0.249},
      {"measurement": "glycan array binding signal (z-score)", "setting": "[16]", "value": 0.488},
      {"measurement": "glycan array binding signal (z-score)", "setting": "[17]", "value": -0.012},
      {"measurement": "glycan array binding signal (z-score)", "setting": "[18]", "value": 0.026},
      {"measurement": "glycan array binding signal (z-score)", "setting": "[19]", "value": 1.67},
      {"measurement": "glycan array binding signal (z-score)", "setting": "[20]", "value": -0.32},
      {"measurement": "glycan array binding signal (z-score)", "setting": "[21]", "value": 0.548},
      {"measurement": "glycan array binding signal (z-score)", "setting": "[22]", "value": 0.366},
      {"measurement": "glycan array binding signal (z-score)", "setting": "[23]", "value": 0.258},
      {"measurement": "glycan array binding signal (z-score)", "setting": "[24]", "value": -0.161},
      {"measurement": "glycan array binding signal (z-score)", "setting": "[25]", "value": -0.189},
      {"measurement": "glycan array binding signal (z-score)", "setting": "[26]", "value": -0.16},
      {"measurement": "glycan array binding signal (z-score)", "setting": "[27]", "value": -0.133},
      {"measurement": "glycan array binding signal (z-score)", "setting": "[28]", "value": -0.191},
      {"measurement": "glycan array binding signal (z-score)", "setting": "[29]", "value": -0.302},
      {"measurement": "glycan array binding signal (z-score)", "setting": "Neu5Ac(b2-6)GalNAc", "value": -0.184},
      {"measurement": "glycan array binding signal (z-score)", "setting": "[30]", "value": -0.191},
      {"measurement": "glycan array binding signal (z-score)", "setting": "[31]", "value": -0.121},
      {"measurement": "glycan array binding signal (z-score)", "setting": "[32]", "value": -0.32}
    ]}
  ]
}
